{"source": "PubChem BioAssay (EPA / NIEHS)", "note": "The source made the active and inactive calls. How the source made its calls: active means hit-call score of the fitted dose curve at least 0.9, where 1 is the maximum; inactive means score below 0.9."}
{"test": "ATG_AP_1_CIS: Attagene CIS-FACTORIAL HepG2 Assay for human Activator Protein 1 (AP-1) (AID 2282931)", "conditions": "HepG2 Attagene cis-factorial AP-1 reporter mRNA; actives raise or lower the signal", "method_in_brief": "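HepG2 cells transiently transfected with cis-element-driven reporter transcription units, dosed for 24 hours. Reporter mRNA measured by RT-PCR, 6-FAM labelling, HpaI digestion and capillary electrophoresis. Bidirectional fitting against DMSO baseline.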"}
{"smiles": "CCCCCCCCCC=O", "outcome": "inactive"}
{"smiles": "S=C(S)NCCNC(=S)S", "outcome": "inactive"}
{"smiles": "Cc1ccccc1C=O", "outcome": "inactive"}
{"smiles": "OCc1cccnc1", "outcome": "inactive"}
{"smiles": "O=C(O)c1cccc(C(F)(F)F)c1", "outcome": "inactive"}
{"smiles": "CC(=O)OCCOC(C)=O", "outcome": "inactive"}
{"smiles": "O=C(OCc1ccccc1)C(=O)OCc1ccccc1", "outcome": "inactive"}
{"smiles": "O=Nc1ccc(Nc2ccccc2)cc1", "outcome": "inactive"}
{"smiles": "CC(C=O)Cc1ccc(C(C)C)cc1", "note": "(centres undefined)", "outcome": "inactive"}
{"smiles": "CC(C)=CCO", "outcome": "inactive"}
{"smiles": "Nc1cc([N+](=O)[O-])ccc1O", "outcome": "inactive"}
{"smiles": "O=C(O)Cc1cccc2ccccc12", "outcome": "inactive"}
{"smiles": "CCC/C=C/C=O", "outcome": "inactive"}
{"test": "ATG_AP_2_CIS: Attagene CIS-FACTORIAL HepG2 Assay for human Activator Protein 2 (AP-2) (AID 2282932)", "conditions": "HepG2 AP-2 cis-reporter, Attagene transcription factor profiling; actives raise or lower the signal", "method_in_brief": "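Endogenous transcription factor activity is reported through transfected multiplex reporter constructs in HepG2, after 24 h of compound exposure. Transcripts were quantified by RT-PCR and capillary electrophoresis of fluorescent fragments. Bidirectional fit against DMSO.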"}
{"smiles": "CO[Si](C)(OC)c1ccccc1", "outcome": "inactive"}
{"smiles": "C=CCOC(=O)CCC1CCCCC1", "outcome": "inactive"}
{"smiles": "CCCCCCCCCCCCCCCCCC(=O)OCC(CC)CCCC", "note": "(centres undefined)", "outcome": "inactive"}
{"smiles": "Clc1sc(Cl)c(Cl)c1Cl", "outcome": "inactive"}
{"smiles": "CN(C)CCCN", "outcome": "inactive"}
{"smiles": "CCCC(C)C=O", "note": "(centres undefined)", "outcome": "inactive"}
{"smiles": "CCN(CC)c1ccc2c(-c3ccccc3C(=O)O)c3ccc(=[N+](CC)CC)cc-3oc2c1", "outcome": "inactive"}
{"smiles": "CC1CC(OC(=O)c2ccccc2O)CC(C)(C)C1", "note": "(centres undefined)", "outcome": "inactive"}
{"smiles": "Cc1cccc(C)c1[N+](=O)[O-]", "outcome": "inactive"}
{"smiles": "NNc1nc(-c2ccc(N)cc2)cs1", "outcome": "inactive"}
{"smiles": "CCCCc1ccc(N)cc1", "outcome": "inactive"}
{"smiles": "CCC(C)CCCC(C)(C)O", "note": "(centres undefined)", "outcome": "inactive"}
{"smiles": "CC(CCO)CCCC(C)(C)O", "note": "(centres undefined)", "outcome": "inactive"}
{"smiles": "CC(=O)O[C@]1(C(C)=O)CC[C@H]2[C@@H]3C[C@H](C)C4=CC(=O)CC[C@]4(C)[C@H]3CC[C@@]21C", "outcome": "inactive"}
{"smiles": "CC[C@]12CCCN3CCc4c(n(c5ccccc45)[C@@](O)(C(=O)OC)C1)[C@@H]32", "outcome": "inactive"}
{"smiles": "CCCCCCCCC=O", "outcome": "inactive"}
